# Laboratory results taken from PubChem BioAssay (EPA / NIEHS).
# Results filed as inconclusive are left out. Activity calls are given as the source filed them. How the source made its calls: active means hit-call score of the fitted dose curve at least 0.9, where 1 is the maximum; inconclusive means response in the unintended direction; inactive means score below 0.9.
# Target: Estrogen receptor (Homo sapiens) + Estrogen receptor beta (Homo sapiens) (UniProt P03372+Q92731)
# Assay: OT_ER_ERaERb_1440: Odyssey Thera (OT) 24-hour HEK293T Protein-Complementation Assay for Estrogen Receptor-alpha/-beta Homodimer (AID 2283356);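 further: hits raise reporter fluorescence and both agonists and antagonists give an increase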
# Procedure: OT_ER_ERaERb_1440 is a cell-based assay that uses HEK293T, a human kidney cell line, with measurements taken at 24 hours after chemical dosing in a 384-well plate.OT_ER_ERaERb_1440 is one of one assay component(s) measured or calculated from the OT_ER_ERaERb_1440 assay. It is designed to make measurements of protein fragment complementation, a form of binding reporter, as detected with fluorescence intensity signals by Protein-fragment Complementation technology.Data from the assay component OT_ER_ERaERb_1440 was analyzed into 1 assay endpoint. This assay endpoint, OT_ER_ERaERb_1440, was analyzed in the positive analysis fitting direction relative to DMSO as the negative control and baseline of activity. Using a type of binding reporter, measures of receptor for gain-of-signal activity can be used to understand the binding at the pathway-level as they relate to the gene ESR1 and ESR2. Furthermore, this assay endpoint can be referred to as a primary readout, because the performed assay has only produced 1 assay endpoint. To generalize the intended target to other relatable targets, this assay endpoint is annotated to the nuclear receptor intended target family, where the subfamily is steroidal.
# Protein-fragment complementation assay, or PCA, is a method for the identification and quantification of protein-protein interactions. In the PCA, the proteins of interest ("bait" and "prey") are each covalently linked to fragments of a third protein (e.g. DHFR, which acts as a "reporter"). Interaction between the bait and the prey proteins brings the fragments of the reporter protein in close proximity to allow them to form a functional reporter protein whose activity can be measured. The OT ER alpha / ER beta assay is a heterodimer PCA of the ligand binding domain (LBD) of ER alpha (amino acids 310-547) and human ER beta (amino acids 263-489) stably expressed in HEK293T cells. […] Fluorescent signal in the basal state of the assay is very low and is primarily punctuate and cytoplasmic. Modulation of this assay is quantified as an increase in mean fluorescence intensity in the nucleus (for agonists) or in the nucleus and cytoplasm (antagonists) relative to vehicle controls, and can be quantified on a high content imaging device or a laser scanning cytometer. The latter instrument is favored for this assay because of the rapid mode of data acquisition, the ability to acquire data from the entire cell population in a well (as opposed to a fraction of the well on the high content devices) and the larger dynamic range typically achieved with this instrument. To assess sensitivity of the ER alpha/ER beta LBD assay to ligand, cells were treated with the ER agonist 17- beta-estradiol (E2) in 10-point concentration- response format for 24 hours and monitored response on a laser scanning plate cytometer (Acumen eX3; TTP Lab Tech).
# Chain of Estrogen receptor (Homo sapiens) + Estrogen receptor beta (Homo sapiens) (P03372 whole entry, looked up): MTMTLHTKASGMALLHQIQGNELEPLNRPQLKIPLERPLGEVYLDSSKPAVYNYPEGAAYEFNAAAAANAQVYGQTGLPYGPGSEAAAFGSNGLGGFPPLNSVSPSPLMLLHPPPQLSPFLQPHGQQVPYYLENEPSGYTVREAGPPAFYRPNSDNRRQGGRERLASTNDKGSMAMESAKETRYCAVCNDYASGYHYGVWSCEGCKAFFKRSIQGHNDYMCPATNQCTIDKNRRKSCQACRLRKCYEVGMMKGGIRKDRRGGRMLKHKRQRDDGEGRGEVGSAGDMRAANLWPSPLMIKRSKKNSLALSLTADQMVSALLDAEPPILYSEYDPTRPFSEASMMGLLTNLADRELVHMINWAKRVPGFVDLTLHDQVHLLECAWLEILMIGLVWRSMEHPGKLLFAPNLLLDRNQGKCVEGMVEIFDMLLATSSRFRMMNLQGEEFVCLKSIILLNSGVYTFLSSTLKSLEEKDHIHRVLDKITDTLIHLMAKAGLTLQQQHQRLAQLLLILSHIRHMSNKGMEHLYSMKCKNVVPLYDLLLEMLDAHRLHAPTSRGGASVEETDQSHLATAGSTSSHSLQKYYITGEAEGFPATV
# Chain of Estrogen receptor (Homo sapiens) + Estrogen receptor beta (Homo sapiens) (Q92731 whole entry, looked up): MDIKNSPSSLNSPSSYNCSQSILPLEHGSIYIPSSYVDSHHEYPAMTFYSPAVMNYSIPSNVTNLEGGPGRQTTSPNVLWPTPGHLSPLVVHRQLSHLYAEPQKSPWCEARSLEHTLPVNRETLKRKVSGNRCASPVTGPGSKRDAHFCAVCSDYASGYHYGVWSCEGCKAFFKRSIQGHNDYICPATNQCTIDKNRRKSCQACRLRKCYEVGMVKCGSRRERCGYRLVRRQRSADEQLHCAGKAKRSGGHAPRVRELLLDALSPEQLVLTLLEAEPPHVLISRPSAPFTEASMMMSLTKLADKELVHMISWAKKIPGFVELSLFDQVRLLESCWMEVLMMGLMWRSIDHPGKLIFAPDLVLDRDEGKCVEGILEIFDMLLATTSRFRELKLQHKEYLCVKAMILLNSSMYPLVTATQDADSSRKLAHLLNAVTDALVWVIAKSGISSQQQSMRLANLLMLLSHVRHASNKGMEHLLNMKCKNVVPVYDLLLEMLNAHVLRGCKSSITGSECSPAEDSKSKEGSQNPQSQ
SMILES,outcome,AC50
OCCOc1ccccc1,inactive,–
CNC(=O)Oc1ccccc1OC(C)C,inactive,–
N#Cc1c(Cl)c(Cl)c(Cl)c(C#N)c1Cl,inactive,–
CC1(c2ccc(Oc3ccccc3)cc2)OC(=O)N(Nc2ccccc2)C1=O (stereo not drawn),inactive,–
CCOC1Oc2ccc(OS(C)(=O)=O)cc2C1(C)C (stereo not drawn),inactive,–
N#CN,inactive,–
CNC(=O)Oc1cccc(N=CN(C)C)c1,inactive,–
COP(=O)(OC)OC=C(Cl)Cl,inactive,–
CCC(C)(C)C(=O)OC1=C(c2ccc(Cl)cc2Cl)C(=O)OC12CCCCC2,inactive,–
O=[N+]([O-])c1c(Cl)c(Cl)c(Cl)c(Cl)c1Cl,inactive,–
CCC(C)(NC(=O)c1cc(Cl)c(C)c(Cl)c1)C(=O)CCl (stereo not drawn),inactive,–
CNC(=O)CSP(=S)(OC)OC,inactive,–
CNC(=O)/C=C(\C)OP(=O)(OC)OC,inactive,–
C#CCN1C(=O)COc2cc(F)c(N3C(=O)C4=C(CCCC4)C3=O)cc21,inactive,–
CCC(C)Nc1c([N+](=O)[O-])cc(C(C)(C)C)cc1[N+](=O)[O-] (stereo not drawn),–,69.9 µM (active)
COP(=S)(OC)Oc1ccc([N+](=O)[O-])cc1,inactive,–
CC(C)OC(=O)Nc1cccc(Cl)c1,inactive,–
O=C(NC(=O)c1c(F)cccc1F)Nc1ccc(OC(F)(F)C(F)OC(F)(F)F)c(Cl)c1 (stereo not drawn),inactive,–
O=[N+]([O-])/N=C1\NCCN1Cc1ccc(Cl)nc1,inactive,–
COc1nn(CSP(=S)(OC)OC)c(=O)s1,inactive,–
COP(=S)(OC)Oc1ccc(SC)c(C)c1,inactive,–
O=C(Nc1ccccc1)Nc1cnns1,inactive,–
CCOCN(C(=O)CCl)c1c(C)cccc1CC,inactive,–
CC(C)(C)C(O)/C(=C\c1ccc(Cl)cc1Cl)n1cncn1 (stereo not drawn),inactive,–
C[C@H]1[C@H](c2ccc(Cl)cc2)SC(=O)N1C(=O)NC1CCCCC1,inactive,–
Clc1ccccc1-c1nnc(-c2ccccc2Cl)nn1,inactive,–
CC1(C)C(C=C(Cl)Cl)C1C(=O)OC(C#N)c1ccc(F)c(Oc2ccccc2)c1 (stereo not drawn),inactive,–
CCc1ccc(C(=O)NN(C(=O)c2cc(C)cc(C)c2)C(C)(C)C)cc1,inactive,–
